In PubChem BioAssay AID1159580 (chemical genetic matrix, 2015):
In all, about 5,500 compounds went through this assay and about 2,000 (36%) were called active. Inconclusive results (about 18%) are left out. No stated cut-off is given here; in the data, active means normalized growth mostly below about 0.91 (no sharp cut-off); inconclusive means no clear call, values can overlap the other calls; inactive means mostly above about 0.92. Some of the results follow.

Experiment: chemical genetic growth profiling, strain panel (AID 1159580);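 further: tested at 20 µM; growth read once vehicle control cultures reached saturation at 30 °C; 1 = growth at the plate median or of vehicle wells; lower values mean less growth of the strain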
Conditions: S. cerevisiae deletion strains, growth OD

Measured: normalized growth

CCC(=O)O[C@H](CC(=O)O)C[N+](C)(C)C
inactive: locus YHR030C, strain SLT2, active compounds read low 1.02 | locus YHR079C, strain IRE1, active compounds read low 1.05 | locus YJL095W, strain BCK1, active compounds read low 1.05 | locus YJR066W, strain TOR1, active compounds read low 0.967 | locus YLR113W, strain HOG1, active compounds read low 1.02 | locus YNL183C, strain NPR1, active compounds read low 0.988 | locus YOR231W, strain MKK1, active compounds read low 1.04 | locus YPL256C, strain CLN2, active compounds read low 1.04
